Biological target: SSX3
Experiment: pooled miR-30 sensor sort-seq; sequence = guide strand
Details: shRNA

Going from TTGTATCTTCTCTGGTATTTGA to TTTGTATCTTCTCTGGTATTTG, the sensor-assay potency score (higher = more potent) falls from -1.1 to -1.22.

First: TTCTCCGAGACTTTCATCTTTT
Second: ATATCATGTTAATCTTCTCAGA
The sensor-assay potency score (higher = more potent) of the first is higher: -0.696 for the first, -1.24 for the second.

Going from TTGAACCTGATTCCCACGGTTA to TTTTGTATCTTCTCTGGTATTT, the sensor-assay potency score (higher = more potent) falls from -0.528 to -0.981.

Biological target: SSX4B
Experiment: as above
Details: shRNA

Compared with TTTAGTCATGACCTCATAGTTT, AACCATTTTCTTCCTCTGCTGG is higher in sensor-assay potency score (higher = more potent): -0.792 for the first, -0.606 for the second.

Compared with TAATCTTCTCCAAGGTACTTGG, TTAATCTTCTCCAAGGTACTTG is higher in sensor-assay potency score (higher = more potent): -0.322 for the first, 0.0289 for the second.

First: TTTAGCTTCATATACACATAGA
Second: TCTCTGATATTTGAGCATCATC
The sensor-assay potency score (higher = more potent) of the first is higher: -0.61 for the first, -2.01 for the second.

Going from TTGTTAATCTTCTCCAAGGTAC to TTAGTCATGACCTCATAGTTTA, the sensor-assay potency score (higher = more potent) rises from -0.679 to -0.622.

Going from ATTCCTGTGGTTTCGATCGTTA to TGTCTTGTTAATCTTCTCCAAG, the sensor-assay potency score (higher = more potent) falls from -0.284 to -1.4.

Going from TTCATAAACCACCAGCTGCTTT to TGATATTTGAGCATCATCCCTG, the sensor-assay potency score (higher = more potent) rises from -1.07 to 0.125.

Biological target: SSX5
Experiment: as above
Details: shRNA

First: TTGCTCATCAGTGAAAACGCTA
Second: TTCATAAATCACCAGTTGCTTT
The sensor-assay potency score (higher = more potent) of the first is higher: -0.328 for the first, -1.18 for the second.

Going from TTTGAGAACCAACCCTAGGTCT to TACACAAACTGAAATATGCATT, the sensor-assay potency score (higher = more potent) falls from -0.607 to -0.947.

First: TGGTATTTGAGAACCAACCCTA
Second: TTCTCGGGCGTGATCTTCGGGA
The sensor-assay potency score (higher = more potent) of the first is higher: -0.335 for the first, -0.793 for the second.

Going from TTTCTCTCACGCACTCTGTGGG to AACAGAAACACTAACATCGAAC, the sensor-assay potency score (higher = more potent) falls from -0.559 to -0.742.

Compared with TTGCTTTCTCTCACGCACTCTG, TGCTTTTGCATCTTCTCTGGTA is lower in sensor-assay potency score (higher = more potent): 0.108 for the first, -0.325 for the second.

First: TTGTTAACCTTCTCAGAGGTAT
Second: TTCTCTCACGCACTCTGTGGGT
The sensor-assay potency score (higher = more potent) of the first is higher: -0.473 for the first, -1.32 for the second.

Biological target: ST6GAL2
Experiment: as above
Details: shRNA

Compared with TAAGATTTGCGGAATATGGGGC, TTGGTTGAATCTTCTCTTTAGT is lower in sensor-assay potency score (higher = more potent): 0.141 for the first, -0.57 for the second.

Going from TTTATGTTCAAACCCATCTTGG to TTTATTCCCAACATCTTTCTCA, the sensor-assay potency score (higher = more potent) rises from -0.693 to 0.384.

Compared with TTCTCTTTAGTGTTCTCCTGGA, TTGAATCTTCTCTTTAGTGTTC is higher in sensor-assay potency score (higher = more potent): 0.105 for the first, 0.135 for the second.

Going from TACACGTGCACCTCTCTGCACA to TTAATGATGCGTATGGTGGTTT, the sensor-assay potency score (higher = more potent) rises from -0.913 to -0.296.

Compared with AAGTAGTCGTCATCCTCCGGGT, TGCGTCGTAGTACAGCTCGTGG is lower in sensor-assay potency score (higher = more potent): -0.429 for the first, -0.842 for the second.

From the OligoGym collection
